In ChEMBL document CHEMBL4808148, “HDAC6 screening dataset using tau-based substrate in an enzymatic assay yields selective inhibitors and activators” (2021):
Values joined by “and” are separate entries in the source; they are usually repeats but may differ in a detail not shown here. Equal values may be shown once. Out of some 5,600 compounds screened, about 390 (7%) showed an effect of 50% or more. For the sample, strong results were picked, then their nearest neighbours and some compounds at random.

These molecules were tested against T1, Protein deacetylase HDAC6 (Homo sapiens) (UniProt Q9UBN7). Details: at 10 µM.
T1 sequence (whole entry): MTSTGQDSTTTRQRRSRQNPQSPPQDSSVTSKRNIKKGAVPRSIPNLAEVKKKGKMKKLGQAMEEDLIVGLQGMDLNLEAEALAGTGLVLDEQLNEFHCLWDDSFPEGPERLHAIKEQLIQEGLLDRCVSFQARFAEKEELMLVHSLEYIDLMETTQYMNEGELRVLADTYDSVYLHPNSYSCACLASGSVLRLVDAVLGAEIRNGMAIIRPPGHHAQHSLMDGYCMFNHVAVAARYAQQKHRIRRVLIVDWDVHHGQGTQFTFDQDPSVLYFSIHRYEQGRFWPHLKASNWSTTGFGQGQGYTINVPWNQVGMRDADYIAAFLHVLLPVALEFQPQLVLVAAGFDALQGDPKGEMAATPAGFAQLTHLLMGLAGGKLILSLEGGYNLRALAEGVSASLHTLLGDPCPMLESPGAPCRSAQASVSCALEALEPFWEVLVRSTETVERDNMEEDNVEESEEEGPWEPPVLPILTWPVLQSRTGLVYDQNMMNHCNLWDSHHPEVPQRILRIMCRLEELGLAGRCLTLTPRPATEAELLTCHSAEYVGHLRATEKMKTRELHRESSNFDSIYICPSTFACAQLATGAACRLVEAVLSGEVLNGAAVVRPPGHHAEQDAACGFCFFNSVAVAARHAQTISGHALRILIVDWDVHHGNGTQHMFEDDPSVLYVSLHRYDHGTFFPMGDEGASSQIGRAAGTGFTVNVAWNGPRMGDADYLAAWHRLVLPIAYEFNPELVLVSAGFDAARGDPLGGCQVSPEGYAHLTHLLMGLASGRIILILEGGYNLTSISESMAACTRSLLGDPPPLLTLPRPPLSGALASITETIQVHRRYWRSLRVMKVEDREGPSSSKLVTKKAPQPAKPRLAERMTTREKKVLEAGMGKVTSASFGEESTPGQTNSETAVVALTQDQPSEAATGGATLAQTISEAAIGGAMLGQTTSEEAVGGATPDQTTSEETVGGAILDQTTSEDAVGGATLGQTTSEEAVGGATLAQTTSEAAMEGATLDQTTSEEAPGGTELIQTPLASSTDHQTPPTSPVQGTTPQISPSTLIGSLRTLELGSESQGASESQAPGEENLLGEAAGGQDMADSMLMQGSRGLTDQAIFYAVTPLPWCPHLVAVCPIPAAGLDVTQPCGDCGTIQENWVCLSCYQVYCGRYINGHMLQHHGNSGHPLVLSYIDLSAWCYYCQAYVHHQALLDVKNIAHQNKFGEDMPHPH
`COc1nc2ccc(Br)cc2cc1[C@@H](c1ccccc1)[C@@](O)(CCN(C)C)c1cccc2ccccc12` was tested, and the inhibition was 73.7%.
`O=c1c(O)c(-c2ccc(O)c(O)c2)oc2cc(O)cc(O)c12` was tested, and the inhibition was 98.5%.
`CCOCCOc1ccccc1C(N)=O` showed an inhibition of 5.9%.
Work on `C[C@H](CCC(=O)O)[C@H]1CC[C@H]2[C@@H]3[C@@H](O)C[C@@H]4C[C@H](O)CC[C@]4(C)[C@H]3CC[C@]12C` yielded an inhibition of 62.8%.
Molecule `COC(=O)/C=C/C(=O)OCCN1C(=O)CCC1=O` has an inhibition of -0.93%.
`Cc1nc2ccc(-n3ncc(C(=O)c4cc5ccccc5[nH]4)c3N)cc2[nH]1` showed an inhibition of 100%.
`CC(=O)O[C@H]1C[C@@H]2CC[C@@H]3[C@H](CC[C@@]4(C)[C@H]3C[C@H](N3CC[N+](C)(C)CC3)[C@@H]4OC(C)=O)[C@@]2(C)C[C@@H]1N1CC[N+](C)(C)CC1` showed an inhibition of -3.02%.
In the case of `CC[C@H]1[C@@H](O)[C@@H]2[C@H](CC[C@]3(C)[C@@H]([C@H](C)CCOS(=O)(=O)O)CC[C@@H]23)[C@@]2(C)CC[C@@H](O)C[C@@H]12`, the inhibition is reported as -1.78%.
With `CCN(CC)CCOc1ccccc1C(=O)CCc1ccccc1` the inhibition was 2.33%.
`CN(C)[C@@H]1CCc2[nH]c3ccc(NC(=O)c4ccc(F)cc4)cc3c2C1` gave an inhibition of 6.78%.
`CCCOC(=O)c1ccccc1` gave an inhibition of 8.38%.
For `CC(=O)NS(=O)(=O)c1ccc(NC(=O)c2ccccc2C(=O)O)cc1`, the inhibition was -8.72%.
`O=C1N[C@H](C(=O)O)CS1` showed an inhibition of 9.69%.
`N#CCC(=O)c1ccccc1` showed an inhibition of 19.1%.
`C[C@H](/C=C/[C@H](C)C(C)(C)O)[C@H]1CC[C@H]2/C(=C/C=C3C[C@@H](O)C[C@H](O)C3)CCC[C@]12C` showed an inhibition of 9.32%.
`O=C(O)CNC(=O)c1c(O)c2ccccc2n(Cc2ccccc2)c1=O` was tested, and the inhibition was 81.7%.
In the case of `CCOCOC[C@H](C[C@H](C)C(=O)NO)NC(=O)c1ccc(Oc2ccccc2)cc1`, the inhibition is reported as 25.9%.
`CCN(CC)CCCCC(NC(=O)c1ccc([N+](=O)[O-])cc1)c1ccccc1` (configuration not stated) was tested, and the inhibition was -1.83%.
Work on `CC(=O)c1ccc2c(c1)N(CCCN(C)C)c1ccccc1S2` yielded an inhibition of 43.7%.
In the case of `c1ccc(-c2cnn3cc(-c4ccc(OCCN5CCOCC5)cc4)cnc23)cc1`, the inhibition is reported as 92.3%.
`CCCC[C@H](NC(C)=O)C(=O)N[C@H]1CC(=O)NCCCC[C@@H](C(=O)O)NC(=O)[C@H](Cc2c[nH]c3ccccc23)NC(=O)[C@H](CCCNC(=N)N)NC(=O)[C@@H](Cc2ccccc2)NC(=O)[C@H](Cc2c[nH]cn2)NC1=O` gave an inhibition of 38.5%.
For `OC(CNc1ccccc1)Cn1c2ccc(Br)cc2c2cc(Br)ccc21` (configuration not stated), the inhibition was -9.16%.
Work on `NC(=O)NCCN1CCN(c2cccc(C(F)(F)F)c2)CC1` yielded an inhibition of 22%.
With `CC(=O)Oc1ccccc1C(=O)Nc1ncc([N+](=O)[O-])s1` the inhibition was 103%.
`C[C@H](N)Cc1c[nH]cn1` showed an inhibition of 7.87%.
In the case of `COc1cc(CN2CCN(c3ccc(F)cc3)CC2)cc(OC)c1OC`, the inhibition is reported as 16.8%.
Work on `Nc1c(CC(=O)O)cccc1C(=O)c1ccccc1` yielded an inhibition of 0.48%.
`CC(C)(C)NCC(O)c1cc(Cl)c(N)c(C(F)(F)F)c1` (configuration not stated) was tested, and the inhibition was 16.6%.
With `Nc1ncnc2c1c(-c1cnc3[nH]ccc3c1)nn2C1CCCC1` the inhibition was 27.2%.
Molecule `C(=C\c1ccccc1)/CN1CCN(CCOC(c2ccccc2)c2ccccc2)CC1` has an inhibition of -6.12%.
In the case of `Nc1nonc1/C(=N/O)Nc1ccc(F)c(Cl)c1`, the inhibition is reported as 6.27%.
Molecule `Cc1ccc(C)c(C(O)CNC(C)C)c1` (configuration not stated) has an inhibition of 7.8%.
Work on `Cc1cc(-c2cc(OC(=O)c3ccccc3)ccc2Cl)cc2nnc(Nc3ccc(OCCN4CCCC4)cc3)nc12` yielded an inhibition of -4.96%.
`CC(C)Oc1ccc(-c2nc(-c3cccc4c3CCC4NCCC(=O)O)no2)cc1C#N` (configuration not stated) gave an inhibition of 25.6%.
`Cc1cnc(Nc2ccc(F)cc2Cl)nc1-c1c[nH]c(C(=O)N[C@H](CO)c2cccc(Cl)c2)c1` showed an inhibition of 54.4%.
`O=C(O)CCCCCCCCCCCCCCc1ccc(I)cc1` was tested, and the inhibition was 21.6%.
For `Cc1ccc(NC2=NCCN2)c(Cl)c1`, the inhibition was 7.22%.
Work on `CC(OC(=O)NCC1(CC(=O)O)CCCCC1)OC(=O)C(C)C` (configuration not stated) yielded an inhibition of 3.02%.
`O=C1N[C@@H]2[C@@H](O)[C@@H](O)[C@H](O)[C@@H](CO)N2C1=O` showed an inhibition of -6.81%.
For `CCN1CCCC(OC(=O)C(c2ccccc2)c2ccccc2)C1` (configuration not stated), the inhibition was -1.02%.
`Oc1ccc(Cl)cc1` gave an inhibition of -5.79%.
In the case of `C=CCN1CC[C@]23c4c5ccc(O)c4O[C@H]2[C@@H](OCCOCCOCCOCCOCCOCCOCCOC)CC[C@@]3(O)[C@H]1C5`, the inhibition is reported as 3.73%.
Molecule `c1cc(-c2cnn3cc(-c4ccc(OCCN5CCCCC5)cc4)cnc23)ccn1` has an inhibition of 69.7%.
`CC(C1=C(CCN(C)C)Cc2ccccc21)c1ccccn1` (configuration not stated) was tested, and the inhibition was -6.73%.
In the case of `N[C@@H](CC(=O)N1CCn2c(nnc2C(F)(F)F)C1)Cc1n[nH]c2c(F)c(F)ccc12`, the inhibition is reported as 18.7%.
For `Cc1ccc(-c2csc(NC(=O)c3ccccc3)n2)c(C)c1`, the inhibition was 61.3%.
With `NC/C(=C/F)CCc1ccc(F)cc1` the inhibition was 46.9%.
`Cc1cc(C)cc(NC(=O)Cc2ccc(OC(C)(C)C(=O)O)cc2)c1` showed an inhibition of -3.44%.
`O=[N+]([O-])c1cc(Cl)ccc1S(=O)(=O)c1ccccc1` was tested, and the inhibition was 13.8%.
Molecule `CCOC(=O)c1ccccc1OC(N)=O` has an inhibition of 7.12%.
For `O=C(O)CCCNC(=O)c1cccnc1`, the inhibition was 28.7%.
Molecule `O=C1C[C@@H](c2ccc(O)cc2)Oc2cc(O)cc(O)c21` has an inhibition of 73.8%.
Work on `COc1cn(-c2ccc(-n3cccn3)cc2F)nc(-c2ccnn2-c2ccccc2)c1=O` yielded an inhibition of 0%.
`Cc1ccc(Cl)c(OCC(O)CNC(C)(C)C)c1` (configuration not stated) gave an inhibition of 14.8%.
With `O=S(=O)(c1ccccc1F)N1CCOc2c(N3CCNCC3)cccc21` the inhibition was 3.08%.
`CC(C)c1cccc2c1OC(C(C)C)C(=S)N2CC(=O)O` (configuration not stated) gave an inhibition of 33%.
`COc1cc(O)c(C(=O)c2ccccc2)cc1S(=O)(=O)O` gave an inhibition of -4.32%.
Molecule `COc1cc(N2CCN(C)CC2)ccc1Nc1ncc2c(n1)N(C)c1ccccc1C(=O)N2C` has an inhibition of 0.79%.
Work on `C/C1=C/C[C@@H](/C(C)=C/c2csc(C)n2)OC(=O)C[C@H](O)C(C)(C)C(=O)[C@H](C)[C@@H](O)[C@@H](C)CCC1` yielded an inhibition of -9.51%.
Molecule `CC(C)C[C@H](NC(=O)[C@H](CCCCN)NC(=O)[C@H](CCCNC(=N)N)NC(=O)[C@H](C)NC(=O)[C@H](CO)NC(=O)[C@H](CCCCN)NC(=O)[C@H](CCCNC(=N)N)NC(=O)[C@H](C)NC(=O)CNC(=O)[C@@H](NC(=O)[C@H](Cc1ccccc1)NC(=O)CNC(=O)CNC(=O)[C@@H](N)Cc1ccccc1)[C@@H](C)O)C(=O)N[C@@H](C)C(=O)N[C@@H](CC(N)=O)C(=O)N[C@@H](CCC(N)=O)C(=O)O` has an inhibition of 3.21%.
For `O=C(c1cn(Cc2cncn2Cc2ccc(Br)cc2)cc1-c1cccc2ccccc12)N1CCOCC1`, the inhibition was -6.62%.
In the case of `CCC(CC)C(c1ccc(Nc2nc3ccccc3s2)cc1)n1cncn1` (configuration not stated), the inhibition is reported as 11.9%.
In the case of `O=C(NCc1cccc(O)c1)Nc1nc(-c2ccncc2)cs1`, the inhibition is reported as 3.24% and 13.9%.
Work on `Oc1cccc(Nc2ccc(Nc3cccc(O)c3)nn2)c1` yielded an inhibition of 79.8%.
Molecule `C[C@@H]1CC2C3CCC4=CC(=O)C=C[C@]4(C)[C@@]3(F)[C@@H](O)C[C@]2(C)[C@H]1C(=O)CO` (some centres not stated) has an inhibition of 6.55%.
Molecule `Cc1c(CN(C)C(=O)/C=C/c2cnc3c(c2)CCC(=O)N3)oc2ccccc12` has an inhibition of 77.1%.
Molecule `C[C@H](Oc1cc(-c2cnn(C3CCNCC3)c2)cnc1N)c1c(Cl)ccc(F)c1Cl` has an inhibition of -7.32%.
